FMDV inh = antivirals against foot and mouth disease virus. FMDV antiviral cell-based qHTS. Potency, µM (titrated, usually from 57.9 µM), inactives show at the highest dose activity change, negative = inhibition, most hits filed as inhibitors. hit rate 1.2% among 410,000. AID 1159524; calls by dose curve; tested in HEK293T cells; further: read-out not given here; potency means the concentration at half of the fitted maximal effect; on the % scale 0 is the no-effect control and ±100 the full control effect; nearly all actives have a fitted effect of over 45% in size
Marburg entry inh = blocks Marburg virus binding to or entry into cells; Marburg virus pseudotyped entry inhibition, cell reporter; Potency, µM (doses to about 37.8 µM), for the others: at the highest dose activity change, negative = inhibition, most hits filed as inhibitors; hit rate 1.8% among 300,000; calls by dose curve; tested in HEK293 cells; further: potency means the concentration at half of the fitted maximal effect; on the % scale 0 is the no-effect control and ±100 the full control effect
HCMV inh = inhibitors of human cytomegalovirus | HFF cells, HCMV-luciferase reporter, 72 h; active compounds read low | activity change, negative = inhibition, % at 57.5 µM | hit rate 4.5% among 410,000; in the data active means activity change below about -60%; inconclusive means no clear call, values can overlap the other calls; inactive means above about -39%; further: on the % scale 0 is the no-effect control and ±100 the full control effect
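Compounds were evaluated in HFFs infected with an HCMV luciferase reporter virus (MOI 1 PFU/cell). Luciferase in lysates collected 72 h post infection served as the replication measure.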
Lassa entry inh = blocks Lassa virus binding to or entry into cells. Lassa virus pseudotype entry inhibition, cell reporter. Potency, µM (titrated, usually from 37.9 µM), for the others: at the top dose activity change, negative = inhibition, actives largely listed as inhibitors. hit rate 1.2% among 300,000. AID 540256; calls by dose curve; tested in HEK293 cells; further: potency means the concentration at half of the fitted maximal effect; on the % scale 0 is the no-effect control and ±100 the full control effect; nearly all actives have a fitted effect of over 50% in size
SARS PLP yeast = SARS-CoV PLP inhibition in yeast; hit rate 0.19% among 330,000; Potency, µM (titrated, usually from 32.9 µM), for the others: top-dose activity, positive = growth rescue, hits mostly activators; S. cerevisiae expressing SARS-CoV PLpro, growth rescue; calls by dose curve; further: potency means the concentration at half of the fitted maximal effect; 0% is about no effect; nearly all actives have a fitted effect of over 55% in size
HCV inhibitor = HCV inhibition; Huh7.5.1 HCVcc-Cre infection, luciferase reporter, 44 h; Potency, µM (top dose mostly 41.8 µM), for the others: top-dose activity change, negative = inhibition, most hits filed as inhibitors; hit rate 3.4% among 340,000; AID 651820; active means well fitted inhibition curve with a large enough effect; inconclusive means small, poorly fitted or top-dose-only effect, or another doubt; inactive means no such curve, though single readings can be large or run the other way; further: potency means the concentration at half of the fitted maximal effect; on the % scale 0 is the no-effect control and ±100 the full control effect
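After 44 h co-culture of compound, cells and HCVcc-Cre (~0.5 moi), substrate is added for 15 min at room temperature and luciferase measured over 15 sec. Cells were seeded at 1,000/well and pre-cultured 4 h.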
Starred values were filed as active, the others as inactive; u = inconclusive; x = not tested or not shown; + = active, no number; ! = a repeat was not active; [ ] = dose if it differs, or a comment. The list is not random: actives were taken first. Their share in the collection is about 8%.

SMILES	FMDV inh	Marburg entry inh	HCMV inh	Lassa entry inh	SARS PLP yeast	HCV inhibitor
Cc1cnc(NC(=O)CSC(=S)N2CCOCC2)s1	6.2%	7.6%[46.1 µM]	-22.9	15.7%	-3.1%	-4.0%
COc1ccccc1CNC(=O)c1cn(C)c2ccc(S(=O)(=O)N(C)C3CCCCC3)cc2c1=O	1.9%	15.6%[46.1 µM]	-4.9	-6.4%[46.1 µM]	x	x
CCN(CC)CC(O)c1ccc2ccc3ccc(O)cc3c2c1 (stereo unspecified)	-22.5%	u	-10.7	u	x	u
CCCCOc1ncnc2c1[nH]c1ccc(F)cc12	x	u	-94.3*	u	-2.0%	2.82µM*
COC(=O)c1ccc(COC(=O)c2[nH]c(C)c(C(C)=O)c2C)o1	12.6µM*	u	33.2	-27.0%	4.7%	2.24µM*
CC(C)C[C@H]1CN([C@@H](CC(C)C)CN2CCC[C@@H]2CN2C(=O)C(=O)NC[C@@H]2Cc2ccccc2)C(=O)C(=O)N1CC1CCCCC1	-6.4%	x	-65.9*	x	x	4.8%
O=[N+]([O-])c1ccc(P(=O)(Cc2ccccc2)c2ccccc2O)cc1 (stereo unspecified)	-6.8%	3.4%[46.1 µM]	u	-12.3%[46.1 µM]	-0.9%	5.9%
CCOCCCNC(=O)C(c1ccc(Cl)cc1)N(Cc1ccc2c(c1)OCO2)C(=O)c1ccc(NC(C)=O)cc1 (stereo unspecified)	-17.3%	u	-3.6	u	x	x
CCSc1nc2cc(OC)c(OC)cc2c(=O)n1CCc1ccccc1	-3.2%	u	u	u	-1.7%	u
C[C@H]1CC[C@H]2C(=O)NC[C@H](O)CN2[C@H]1c1ccc(Br)cc1	x	-9.5%[14.2 µM]	x	x	x	x
CC(C)N(C(=S)Nc1cccc(C(F)(F)F)c1)C(C)c1ccccn1 (stereo unspecified)	u	u	-24.8	u	3.4%	-27.6%
CCCCCCCCOc1ccc(C(=O)O)cc1	5.6%	x	17.9	x	6.6%	6.31µM*
COc1ccc(CNC(=O)c2cn(Cc3ccc(S(=O)(=O)N(C)C)cc3)c(=O)s2)cc1	u	x	-81.2*	x	x	x
Cc1ccccc1-c1nn2c(=O)cc(CN3CCN(C(=O)/C=C/c4ccccc4)CC3)nc2s1	-15.4%	x	5.7	6.5%[46.1 µM]	x	x
CCc1oc(C(=O)OC)cc1CSC(=N)N	-16.5%	u	-12.2	-26.6%	-0.6%	u
COc1cc(Nc2cc3c(cn2)nc(-c2ccco2)n3C)cc(OC)c1OC	x	x	10.6	x	x	x
O=C1c2ccccc2C(=O)c2[nH]c(=O)[nH]c21	-4.6%	u	-98.6*	10µM*	-1.6%	6.31µM*
C=CCn1cc(C(=O)N2CCc3ccccc3C2)c(=O)c2cc(S(=O)(=O)N(CC)CC)ccc21	15.4%	1.9%	-67.4*	u	2.7%	-2.7%
CCOc1ccccc1NC(=O)c1ccc(C(=O)Nc2ccccc2OCC)nc1	3.0%	x	-63.8*	x	-4.9%	-3.7%
CC(C)(C)c1ccc(S(=O)(=O)NC(=O)C2(C)CCN2C(=O)CC2CCCCC2)cc1 (stereo unspecified)	2.2%	x	-10.0	x	x	x
CCn1nc(C(=O)NNC(=O)c2ccccc2OCc2c(C)noc2C)c2ccccc2c1=O	-27.8%	x	-82.8*	x	1.1%	u
C=CCSC1=C(C#N)C(c2ccccc2Cl)C(C(=O)c2cccs2)C(O)(C(F)(F)F)N1 (stereo unspecified)	-22.9%	u	-70.4*	-2.1%	-27.5%	u
CCN(CC)C(=O)c1cccc(-c2csc(C(O)c3ccc(F)c(F)c3)n2)c1 (stereo unspecified)	u	x	-12.1	x	x	x
CCN1CCN(c2cc(C)c3cc(NC(=O)c4cccc(OC)c4)ccc3n2)CC1	27.7%	x	u	x	0.8%	u
COc1cc2c(cc1OC)C(COc1cccc(C(F)(F)F)c1)NCC2 (stereo unspecified)	u	x	-71.4*	x	-3.4%	u
SMILES	FMDV inh	Marburg entry inh	HCMV inh	Lassa entry inh	SARS PLP yeast	HCV inhibitor
CCCCOc1ncnc2c1[nH]c1ccccc12	u	u	-28.3	-10.8%	-24.5%	4.47µM*
CC[C@@H]1C(c2ccccc2)=NN(c2ccccc2)[C@H]1C(=O)N1CCOC1=O	-23.0%	x	-17.0	x	-5.7%	8.4%
Cc1nc(NCc2ccccn2)c2c3c(sc2n1)CCCC3	u	u	-17.4	-0.8%[46.1 µM]	0.1%	22.4µM*
CNC(=O)NC(=O)CSc1ccc(S(=O)(=O)N(C)C2CCCCC2)cn1	-11.2%	25.4%	-13.8	u	1.8%	-2.2%
CC1=CC(C)(C)Nc2ccc(OC(=O)c3cccnc3)cc21	28.2µM*	u	-91.7*	u	-18.4%	u
CCCN(CCC)CCCNC(=O)c1cn(CC)c2ccc(S(=O)(=O)N3CCc4ccccc4C3)cc2c1=O	-9.8%	u	-82.0*!	u	0.8%	u
CC1=CC(C)(C)Nc2ccc(Cc3ccc4c(c3)C(C)=CC(C)(C)N4)cc21	13.8%	x	-19.9	x	-2.6%	10µM*
Cc1ccc(C(=S)N2CCN(Cc3ccccc3)CC2)s1	-21.2%	1.5%[46.1 µM]	-13.8	-11.7%	-1.3%	-27.7%
Cc1noc(Cn2c(=O)c3ccccc3n(CC(=O)Nc3ccc(F)cc3F)c2=O)n1	u	x	-2.1	21.1%[46.1 µM]	x	x
O=C(Nc1cccc(O)c1)c1cc(-c2ccccc2Cl)on1	11.2µM*	7.08µM*	-23.8	5.01µM*	-7.1%	0.5%
N#CC1=C(N)OC2=C(CC/C2=C\c2ccccc2)C1c1ccccc1 (stereo unspecified)	17.8µM*	u	22.7	-25.9%	-2.3%	-0.3%
CC(CCC(=O)OC[C@H]1O[C@H](C#Cc2ccccc2)C=C[C@H]1Oc1ccc(C)cc1)=NO[C@@H](C)CN1CCCCc2nc(C)c(C)cc21	x	-16.3%[14.2 µM]	x	x	x	x
COc1ccccc1N(CC(O)Cn1c2ccccc2c2ccccc21)S(=O)(=O)c1ccccc1 (stereo unspecified)	-19.0%	u	-11.3	25.9µM*	-11.3%	u
CCCCCC(/C=N/Nc1ccc(S(=O)(=O)N2CCOCC2)cc1[N+](=O)[O-])=C\c1ccccc1	-16.5%	u	-95.6*	-12.0%	-8.4%	-0.1%
Cc1ccc(NC(=O)Cn2cc(C(=O)c3cccs3)c3ccccc32)cc1C	-6.6%	11.2µM*	u	u	x	x
CCCOc1cccc(C(=O)Nc2cccc(NC(=O)c3ccc(Cl)cc3Cl)c2)c1	-19.5%	x	-8.1	1.1%[46.1 µM]	x	x
CC(C)c1ccc(OCC(O)CNC(C)c2ccccc2)cc1 (stereo unspecified)	-11.1%	u	-23.5	u	-0.4%	u
Cc1cc(CNC(=O)COc2ccccc2)c2ccccc2n1	-24.2%	u	18.8	u	-1.9%	-25.4%
CCN(CC)C(=O)CSc1nc2c(sc(=S)n2-c2ccccc2)c(=O)n1Cc1ccco1	u	9.2µM*	-67.5*	u	2.2%	10µM*
COc1ccc(-n2nc3c(c2NC(=O)CCl)CSC3)cc1	31.6µM*	u	-29.2	u	-3.1%	-31.8%
Cc1cc(C(=O)Nc2ccc(N3CCCCC3)cc2)no1	-50.8%	u	16.6	11.2µM*	-0.2%	-10.9%

Screens deposited in PubChem BioAssay by National Center for Advancing Translational Sciences (NCATS).
